Assay outcomes deposited in PubChem BioAssay by National Center for Advancing Translational Sciences (NCATS).
ATXN2 expr inh: Primary qHTS for Inhibitors of ATXN expression. HEK-293 ATXN2-luciferase reporter, luminescence, 24 h. Potency, µM (doses to about 57 µM), without a hit: at the highest dose activity change, negative = inhibition, most hits filed as inhibitors. 0.72% of 360,000 active. AID 1745845, 2022; note: % is set by controls: 0 for no effect and ±100 for the full control effect; nearly all actives have a fitted effect of over 55% in size
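qHTS (up to 57 uM final) was run with 24 h compound exposure of reporter cells at 37 °C. Each well was multiplexed: SteadyGlo luminescence measured ATXN2-luciferase expression after a fluorogenic Gly-Phe-AFC viability readout (25 uM final).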
HT1080NT lethal: qHTS for induction of synthetic lethality in tumor cells producing 2HG: qHTS for the HT-1080-NT fibrosarcoma cell line. HT-1080-NT fibrosarcoma viability, CellTiter-Glo ATP luminescence, 48 h. Potency, µM (top dose mostly 46.1 µM), for the others: at the top dose activity, negative = less viability, usual class: cytotoxic. 1.6% of 360,000 active. AID 686970, 2013;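 note: NT is the 2HG producing partner of a matched IDH1 knockdown line; 0% = DMSO-treated cells and -100% = media-only wells without cells; nearly all actives have a fitted effect of over 55% in size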
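A 48-hour cytotoxicity screen used HT-1080-NT cells plated 2 hours before compound delivery. ATP-based CellTiter-Glo luminescence measured viability, normalized to DMSO and no-cell controls.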
TGFb SMAD3 inh: qHTS for Inhibitors of TGF-b; Potency, µM (titrated, usually from 46.1 µM), for inactives: top-dose activity, negative = inhibition, hits mostly inhibitors; 1.2% of 410,000 active; HepG2 CAGA-GFP TGF-b/SMAD3 reporter, GFP fluorescence, 18 h; TGF-beta stimulated, 500 pg/mL final; AID 588855, 2011; note: % is set by controls: 0 for no effect and ±100 for the full control effect; nearly all actives have a fitted effect of over 65% in size
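Smad-responsive CAGA-GFP expression was quantified in HEPG2 cells exposed to compounds and 500 pg/mL final TGF-beta for 18 h at 37 degrees C; unstimulated wells defined full inhibition.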
HT1080 IDH1KD tx: qHTS for induction of synthetic lethality in tumor cells producing 2HG: qHTS for the HT-1080-IDH1KD cell line | Potency, µM (titrated, usually from 46.1 µM), without a hit: top-dose activity, negative = toxicity, most hits filed as cytotoxic | AID 686971, 2013 | HT-1080 IDH1 knockdown viability, ATP luminescence, 48 h | 2% of 360,000 active;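 note: 0% = DMSO wells and -100% = cell-free medium wells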
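% activity derives from luminescence (CellTiter-Glo), normalised to DMSO and no-cell wells. HT-1080-IDH1KD cells, 750/well, had 48 h compound exposure at 37 °C.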
S2 tox: Viability Counterscreen for Primary qHTS for Inhibitors of ATXN expression | 0.49% of 400,000 active | S2 cells (HEK-293 line with an ATXN2-luciferase reporter) viability, CellTiter-Fluor protease fluorescence, 24 h | Potency, µM (series often up to 56.7 µM), most hits filed as cytotoxic | AID 651635, 2014; note: nearly all actives have a fitted effect of over 40% in size
HepG2 tox-1: qHTS for Inhibitors of TGF-b: Cytotox Counterscreen; Potency, µM (highest dose often 46.1 µM), for inactives: at the top dose activity change, negative = cytotoxicity, actives largely listed as cytotoxic; 0.76% of 410,000 active; HepG2 CAGA-GFP viability, ATP luminescence, 18 h
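CellTiter-Glo luminescence gave cytotoxicity after 18 hours at 37 degrees C. The cells were HepG2 CAGA-GFP in 1% FBS DMEM, stimulated with 500 pg/mL TGF-beta after compound addition. %Activity was normalised to no-cell wells (complete cell-killing) and DMSO (no toxicity), and curves were fitted and classified.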
TGFb confirm: qHTS for Inhibitors of TGF-b: Confirmation of Cherry Picks; shares compounds with TGFb SMAD3 inh; HepG2 CAGA-GFP TGF-b reporter, GFP fluorescence, 18 h; cells stimulated with TGF-beta, 500 pg/mL; Potency, µM (doses to about 46.1 µM), inactives show at the top dose activity, negative = inhibition, usual class: inhibitors; 63% of 1,600 active; note: % is set by controls: 0 for no effect and ±100 for the full control effect; nearly all actives have a fitted effect of over 65% in size
HepG2 tox-2: qHTS for Inhibitors of TGF-b: Cytotox Counterscreen for Cherry Picks. HepG2 CAGA-GFP viability, ATP luminescence, 18 h; cells stimulated with TGF-beta, 500 pg/mL. shares compounds with TGFb SMAD3 inh. AID 720535, 2013. Potency, µM (series often up to 46.1 µM), inactives show top-dose activity, negative = cytotoxicity, actives largely listed as inhibitors. 27% of 1,600 active; note: % is set by controls: 0 for no effect and ±100 for the full control effect; nearly all actives have a fitted effect of over 70% in size
TGFb CCL64 inh: qHTS for Inhibitors of TGF-b: CCL64 Cells Orthogonal Assay for Cherry Picks; 41% of 1,600 active; shares compounds with TGFb SMAD3 inh; CCL64 CAGA-GFP reporter, TGF-b stimulated, GFP fluorescence, 18 h; Potency, µM (highest dose often 46.1 µM), for inactives: at the highest dose activity, negative = inhibition, most hits filed as inhibitors; note: nearly all actives have a fitted effect of over 65% in size
COP TGFb inh: qHTS for Inhibitors of TGF-b: Hit Validation in HepG2 Cells using COP promoter | shares compounds with TGFb SMAD3 inh | Potency, µM (doses to about 46.1 µM), inactives show at the top dose activity, negative = inhibition, actives largely listed as inhibitors | 3% of 1,600 active | HepG2 COP-GFP TGF-b reporter, GFP fluorescence, 18 h; cells stimulated by added recombinant TGF-beta | AID 720537, 2013; note: nearly all actives have a fitted effect of over 70% in size
An asterisk follows results filed as active; i = inactive; ? = inconclusive; · = no result shown. This is a sample that favours compounds with a hit; in the whole collection about 3.8% have one here. Calls come from the whole dose curve; as a rule, active = well fitted curve in the direction sought with a large enough effect; inconclusive = small, poorly fitted or top-dose-only effect, or another doubt; inactive = no such curve, though single readings can be large; an effect the other way counts as inactive or inconclusive. Potency is the fitted concentration of half-maximal effect.

SMILES	ATXN2 expr inh	HT1080NT lethal	TGFb SMAD3 inh	HT1080 IDH1KD tx	S2 tox	HepG2 tox-1	TGFb confirm	HepG2 tox-2	TGFb CCL64 inh	COP TGFb inh
O=C(C1CCC(CNS(=O)(=O)c2cccc3nsnc23)CC1)N1CC=C(c2ccccc2)CC1 (configuration not stated)	?	-13%	8.9µM*	?	i	-52%	?	?	?	12%
Ic1ccc(Nc2nc(NCCN3CCOCC3)nc(N3CCOCC3)n2)cc1	·	·	6%	·	·	-52%	·	·	·	·
Cc1cccc(N2CCN(C(=O)c3c(C)nn(Cc4ccccc4Cl)c3C)CC2)c1C	-35%	?	20µM*	?	i	-24%	10µM*	?	?	24%
COc1cc(OC)cc(C(=O)N[C@H](C(=O)Nc2nc(-c3ccc(OC)c(OC)c3)cs2)C(C)C)c1	·	?	13µM*	-1%	i	-16%	15µM*	-7%	-18%	23%
O=C1NC(c2ccc(Br)cc2)=N/C1=C/c1ccco1	21%	-14%	0%	-23%	i	5%	·	·	·	·
COCCN(Cc1cc2cc3c(cc2nc1Cl)OCO3)C(=O)c1ccc(C)cc1	·	-14%	?	-12%	i	-24%	?	-13%	7%	10%
Cc1cccc(COCC(Cc2ccccc2)N2CCN(C(=O)c3cc(Cl)cc(Cl)c3)CCC2=O)c1 (configuration not stated)	?	?	13µM*	?	?	-26%	8.2µM*	?	13µM*	36%
COc1cccc(-c2cccc(NC(=O)C3CCN(Cc4nccs4)CC3)c2)c1	-2%	3%	-11%	6%	i	4%	·	·	·	·
CCCCn1c(=O)n(-c2cc(OC)ccc2OC)c(=O)c2c3c(sc21)CN(C(C)=O)CC3	1%	·	-13%	·	i	-34%	·	·	·	·
Cc1cccn2c(=O)cc(COc3ccc(NC(=O)c4cccc(F)c4)cc3)nc12	·	·	32%	·	·	-5%	·	·	·	·
CC(=O)N(CC(O)CN(C(C)=O)c1c(I)c(C(=O)NCC(O)CO)c(I)c(C(=O)NCC(O)CO)c1I)c1c(I)c(C(=O)NCC(O)CO)c(I)c(C(=O)NCC(O)CO)c1I (configuration not stated)	3%	·	·	·	i	·	·	·	·	·
